# Experimental data from the OligoGym collection.
# Target: PEG10
# Test: pooled miR-30 sensor sort-seq; sequence = guide strand
# Settings: shRNA
# Also: reference of the scale not given here.
row,Sequence,sensor-assay potency score (higher = more potent)
1,TTAAGTTGTTGATCTCTTCAGA,-0.104
2,TCAACTGAGAAATCCCTGGTGC,0.598
3,TGTCAGCGTAGTGACCTCCTGT,-0.0667
4,TGCAATGTGAGGCAACACCAGC,-1.84
5,TTGATCTCTTCAGAGAGCTCGT,0.178
6,TTGCCATCGAACTTCTCTGGGA,-0.275
7,TTGTGCATCAGGTAGTGGGAGC,-1.26
8,TAGTTGTGCATCAGGTAGTGGG,-0.718

# Target: PEG3
# Test: as above
# Settings: shRNA
row,Sequence,sensor-assay potency score (higher = more potent)
1,TTATAGTATGACTCTTCTGAGA,-1.1
2,TTCTTCTACCTGAATCTCTTGA,0.127
3,TTATCATCTGACATTCTGGGGA,0.23
4,TTGTGTTGAGGTCTTCGCTGGT,0.119
5,ATAACCTCTAGCATGAATCTTC,-0.113
6,TTGATCGTGAATCGAGCCCTTC,-0.255
7,TTTGTCATCAGGGTCATCCTTC,0.301
8,TAATCTCTCTGATACTCGCTGA,-0.226
9,TTCACTGACAGCCACACTGTGG,-0.755
10,TTCAATGAAATGTCCTTCCAGT,0.297
11,TTTCTTTTTAGCACGAGCCTTC,-0.635
12,TTGATCTTCACCTTCTTCTGGG,0.701
